According to PubChem BioAssay (NCI):
About 83,000 compounds went through this panel and 20% of them were active in at least one assay; those are over-represented in the sample as a whole.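 Single-concentration screen, 48 h exposure, 96-well plates. Endpoint: percent growth. Below 10 = active.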 Values without a mark were called inactive. Activity calls are given as the source filed them.

How the values were obtained:
Assay in all cases: NCI-60 one-dose screen, 48 h (100 = growth as untreated, 0 = no growth, -100 = all killed)
Conditions in all cases: 10 µM
HCT-15 colon = test system: HCT-15 colon
HT29 colon = test system: HT29 colon
SNB-75 CNS = test system: SNB-75 CNS
SNB-19 CNS = test system: SNB-19 CNS
U251 CNS = test system: U251 CNS
PC-3 prostate = test system: PC-3 prostate
SK-MEL-5 melanoma = test system: SK-MEL-5 melanoma
UACC-62 melanoma = test system: UACC-62 melanoma
LOX IMVI melanoma = test system: LOX IMVI melanoma
SK-MEL-28 melanoma = test system: SK-MEL-28 melanoma
SK-MEL-2 melanoma = test system: SK-MEL-2 melanoma
EKVX NSCLC = test system: EKVX NSCLC
SN12C renal = test system: SN12C renal
UO-31 renal = test system: UO-31 renal
TK-10 renal = test system: TK-10 renal
ACHN renal = test system: ACHN renal
CAKI-1 renal = test system: CAKI-1 renal
A498 renal = test system: A498 renal
CCRF-CEM leukemia = test system: CCRF-CEM leukemia
MOLT-4 leukemia = test system: MOLT-4 leukemia

| SMILES | growth (HCT-15 colon) | growth (HT29 colon) | growth (SNB-75 CNS) | growth (SNB-19 CNS) | growth (U251 CNS) | growth (PC-3 prostate) | growth (SK-MEL-5 melanoma) | growth (UACC-62 melanoma) | growth (LOX IMVI melanoma) | growth (SK-MEL-28 melanoma) | growth (SK-MEL-2 melanoma) | growth (EKVX NSCLC) | growth (SN12C renal) | growth (UO-31 renal) | growth (TK-10 renal) | growth (ACHN renal) | growth (CAKI-1 renal) | growth (A498 renal) | growth (CCRF-CEM leukemia) | growth (MOLT-4 leukemia) |
| --- | --- | --- | --- | --- | --- | --- | --- | --- | --- | --- | --- | --- | --- | --- | --- | --- | --- | --- | --- | --- |
| Cn1cc(/C=N/Nc2ccnc3cc(Cl)ccc23)c2ccccc21 | -92.2% (active) | -40.1% (active) | -85.8% (active) | -79.8% (active) | -49.8% (active) | -51.5% (active) | -98.2% (active) | -66.1% (active) | -83.7% (active) | -89.6% (active) | -72.3% (active) | -85.1% (active) | -59.4% (active) | -90.1% (active) | -72.1% (active) | -92.7% (active) | -85.3% (active) | -80.2% (active) | -35.6% (active) | -32.1% (active) |
| Cc1cc(=O)oc2cc(OCCCCOc3ccc(/C=C/C(=O)Nc4ccccc4[N+](=O)[O-])cc3)ccc12 | 104% | 117% | 103% | 97.8% | 106% | 109% | 102% | 94.9% | 107% | 103% | 117% | 105% | 100% | 90.6% | 104% | 108% | 100% | 127% | 99.8% | 108% |
| Cc1ccc2nc(-c3ccc(-c4nnc(SCC(=O)Nc5ccc(Br)cc5)o4)cc3)[nH]c2c1 | 42% | 77.5% | 83.8% | 70.3% | 11.5% | 56.8% | 85.5% | 57.3% | -12.7% (active) | 92.4% | 83.8% | 85.1% | 51% | 51.5% | 74.7% | 67.8% | 76.5% | 83.4% | 38.2% | 15.9% |
| Nc1n[nH]c2cccc(C#Cc3cccc(NC(=O)Nc4cc(C(F)(F)F)cc(C(F)(F)F)c4)c3)c12 | -81.8% (active) | -49.7% (active) | -0.721% (active) | -19.7% (active) | -78.5% (active) | -4.77% (active) | -100% (active) | -90.9% (active) | -100% (active) | -88.5% (active) | -96.8% (active) | -30.3% (active) | -85.9% (active) | -52.5% (active) | -3.32% (active) | -25.4% (active) | -15.6% (active) | -17.4% (active) | -1.88% (active) | -1.46% (active) |
| O=C(CSc1nnc(-c2c[nH]c3ccccc23)n1-c1ccccc1)c1ccccc1 | 79.4% | 47.9% | 100% | 19.2% | 10.8% | 65.8% | 90.7% | 73.4% | 29.2% | 100% | 91.9% | 68.4% | 44.7% | 55.5% | 72% | 60.5% | 53.2% | 106% | 91.4% | 90.6% |
| N#Cc1ccc(-c2nn(-c3ccc(C(=O)O)cc3)cc2CNc2ccc(Cl)cc2)cc1 | 47.3% | 100% | 107% | 75.9% | 76.8% | 65.2% | 76% | 61.2% | 60.8% | 77.6% | 96.2% | 67.8% | 82.2% | 61.8% | 108% | 74.6% | 71.2% | 111% | 77.5% | 68.8% |
| O=c1[nH]c2ccc(Cl)cc2cc1CSc1ccc(Nc2nccc(-c3ccc4ccccc4c3)n2)cc1 | 12.6% | 75.1% | 107% | 71.8% | 45.7% | 62.4% | 98.4% | 106% | 60.4% | 90.8% | 97.2% | 83.6% | 62.6% | 96.2% | 79.8% | 100% | 97.1% | 119% | 80% | 80.5% |
| O=[N+]([O-])c1ccc(-c2nc(-c3ccccc3)c(-c3ccccc3)n2-c2ccc(S(=O)(=O)Nc3ncccn3)cc2)cc1 | 23.8% | 41.4% | 44.1% | 27.3% | 35.8% | 29.7% | 28.4% | 42% | 28% | 36.2% | 69.4% | 22.8% | 38.9% | 22.1% | 66% | 50.1% | 29% | 79.3% | 20.8% | 26.2% |
